Several values for one entry are separate records, joined by “and”; a condition that tells them apart may be missing. Equal entries are not always repeated. This is part of a sample that, as a whole, favours compounds with a hit. Of some 83,000 tested, about 20% had one in any assay.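 The test compound was applied at a single concentration to cells in 96-well plates for 48 hours, and percent growth was recorded.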 Activity calls are given as the source filed them. How the source made its calls: active means growth percent below 10; inactive means the rest.
Each molecule was assayed on MDA-MB-468 breast (assay: NCI-60 one-dose screen, 48 h (100 = growth as untreated, 0 = no growth, -100 = all killed)). Conditions: 10 µM unless noted.

SMILES	growth
CC(C)Cc1ccc(C(C)C(=O)NCc2ccc(Cn3c(=O)sn(CCCI)c3=O)cc2)cc1 (stereo not given)	64.3% (inactive) and -91.8% (active)
COc1ccc(-c2nn(-c3ccccc3)cc2/C=C2\SC(=O)NC2=O)cc1	107% (inactive)
O=C(NNc1nc2cc(F)cc(F)c2n2cccc12)c1ncccn1	3.64% (active)
N#Cc1ccc(NC(=O)Nc2cccc(C#N)c2)cc1	46.5% (inactive)
CCOc1ccc(N2C(=O)CCSC2=S)cc1	97.1% (inactive)
COc1ccc(C2=Nc3c(C)nn(-c4ccccc4)c3NC(c3ccc(Oc4ccnc5cc(Cl)ccc45)c(OC)c3)C2)cc1 (stereo not given)	80.3% (inactive)
C=NNc1ccccc1	91.2% (inactive)
N#CCCCCCn1c2ccccc2c2c3c(c4c5ccccc5n(CCCCCC#N)c4c21)C(=O)N(O)C3=O	87.8% (inactive)
Nc1ccccc1C(=O)Nc1ccc(Cl)cc1Cl	94.5% (inactive)
C=C(C)[C@@H]1CC[C@]2(CO)CC[C@]3(C)[C@H](CC[C@@H]4[C@@](C)(CCCN)[C@H](C(=C)C)CC[C@]43C)[C@@H]12	-71.4% (active)
O=C(Nc1cccc(NC(=O)C2CCCCC2)c1)c1ccccn1	116% (inactive)
CCCCOC(=O)c1c(C)[nH]c(/C=C2\N=C(c3ccc[nH]3)C=C2OC)c1C	-58.2% (active)
CCCCCC/C=C1\CCC(CN2CCCC2)C1=O (stereo not given)	73.2% (inactive)
C(=C(\C1=NCCN1)n1cnc2ccccc21)/c1cccc2ccccc12	80.6% (inactive)
Cn1cc(-c2ncnc3ccc(-c4cnc(Cl)c(NS(C)(=O)=O)c4)cc23)c2ccccc21	-1.16% (active)
Cc1cc(C)c(-c2cc(O)c(-c3c(C)cc(C)cc3C)cc2O)c(C)c1	4.15% (active)
CCCCn1c(=O)c(/C=C/C(=O)/C=C/c2cc3ccccc3n(CCCC)c2=O)cc2ccccc21	-59.4% (active)
CN(C)c1ccc(-c2ccc3[nH]c(=O)nc(-c4ccc(F)cc4)c3c2)cn1	1.22% (active)
CC1=N[C@@H]2CN(C(=O)OC(C)(C)C)C[C@@H]2n2c1cc1ccccc1c2=O	111% (inactive)
O=C(NC1CCN(Cc2ccccc2)CC1)c1cc(-c2cccnc2)nc2ccc(Cl)cc12	54.7% (inactive)

SMILES	growth
CCC(C)(C)C(=O)O[C@H]1C[C@@H](C)C=C2C=C[C@H](C)[C@H](CC[C@@H]3C[C@@H](O)CC(=O)O3)[C@H]21	52.6% (inactive)
COc1cccc2ccc(CC(O)(c3ccccc3)c3ccccc3)nc12	46.7% (inactive)
Nc1cc(Br)c(-c2nnc(CCC(=O)c3nc4ccccc4[nH]3)o2)c(Br)c1	16.9% (inactive)
CN(C)CCCSc1ccccc1NC1=C(Cl)C(=O)C(Nc2ccccc2SCCCN(C)C)=C(Cl)C1=O	-61.4% (active)
CC(C)CCSc1nc(NNC(N)=O)c(C#N)c(-c2ccccc2)n1	108% (inactive)
CN(c1cc2ncc(=O)[nH]c2cc1NC(N)=NCc1ccc(Cl)cc1)C1CCCCC1	-80.8% (active)
O=[N+]([O-])c1ccc(NC(=S)NNC(=S)Nc2ccc(Br)cc2)cc1	82.5% (inactive)
O=C1Nc2cc(-c3ccc(NC(=O)c4ccccc4)cc3)ccc2/C1=C/c1ccc[nH]1	2.14% (active)
O=C(CBr)OCc1ccc([N+](=O)[O-])o1	109% (inactive)
Cc1ccc(C(=O)CSc2nc3ccccc3c(=O)n2C)cc1	82.6% (inactive)
O=C1Nc2ccccc2SC1C1SC(=S)N(Cc2ccccc2)C1=O (stereo not given)	31.4% (inactive)
C=Cc1cnc(Nc2ccc(OC)cc2)nc1NCCCNC(=O)C1CCC1	46.4% (inactive)
O=C(Nc1cccc2c1C(=O)c1cccc(Nc3cccc4c3C(=O)c3cccc(NC(=O)c5ccccc5)c3C4=O)c1C2=O)c1ccccc1	126% (inactive)
CCOC(=O)CN1CCC(C(=O)OCC)CC1	114% (inactive)
Cc1ccc(NC(=O)c2ccc(CN3CCN(C)CC3)c(I)c2)cc1Oc1ccc(-c2[nH]nc3ncnc(N)c23)cc1	105% (inactive)
O=C1C(Cl)=C(Nc2ccccc2)C(=O)C(Cl)=C1Nc1ccccc1	102% (inactive)
CC(C)=CC(=O)OCC(=O)O[C@@H]1C[C@]2(C(C)C)O[C@@]1(C)[C@@H]1CC[C@@H](C)[C@H]1[C@@H]2OC(=O)/C=C/c1ccccc1	64.3% (inactive)
COc1ccc(/C=C/C(=O)c2cc3c(N)c(C(=O)Nc4cccc5ccccc45)sc3nc2C)cc1	58.5% (inactive)
CSc1ccc(C(=O)C[n+]2cccc(C)c2)cc1	91.1% (inactive)
CN1CCN(Cc2ccc(NC(=O)c3cncc(C#Cc4cnc(N)nc4)c3)cc2C(F)(F)F)CC1	36% (inactive)

— PubChem BioAssay (NCI)
